# Where “and” joins values, the source holds several entries; their conditions need not be identical. Equal values may be shown once. Results filed as inconclusive are left out. Where a call stands in place of a potency, no number is given. Calls of active or inactive are those of the source. Calls follow the shape of the dose curve; as a rule, active = well fitted curve in either direction with a large enough effect; inconclusive = small, poorly fitted or top-dose-only effect; inactive = no such curve, though single readings can be large or run the other way.
# Molecular target: Lysosomal alpha-glucosidase (Homo sapiens) (UniProt P10253)
# Test: Confirmation of Inhibitors and Activators of Purified Human alpha-Glucosidase Using an Alternate Red Fluorescent Susbtrate
# Conditions: purified enzyme, red fluorogenic substrate; series mostly up to 63.4 µM
# In short: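 Recombinant human alpha-glucosidase (4 nM) with resorufin-[…] (400 uM) in 50 mM citrate buffer pH 5.0, 0.005% Tween-20, 20 min at room temperature, stopped at pH 10. AC50 from Hill fits.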
row,Compound,Potency
1,CC(=O)c1ccc(N2CCN(S(=O)(=O)c3ccc4c(c3)CC(=O)N4)CC2)cc1,919 nM [inhibitor] (active) and 1.06 µM [inhibitor] (active) and 1.3 µM [inhibitor] (active)
2,CC(=O)c1ccc(N2CCN(S(=O)(=O)c3ccc4c(c3)C(=O)OC4)CC2)cc1,inactive
3,COc1ccc(CCn2c(=S)[nH]c(=O)c3[nH]cnc32)cc1OC,inactive
4,CCCN1CNc2c(c(=O)[nH]c(=S)n2CCc2ccc(OCC)c(OCC)c2)C1,1.78 µM (active)
5,Clc1ncc(C#Cc2ccccc2)c2ncncc12,inactive
6,COc1ccc(C#Cc2c[nH]c(=O)c3cncnc23)cc1OC,inactive
7,O=S(=O)(c1ccc(Cl)cc1)N1CCN(c2nc(Nc3cc(Cl)ccc3O)nc3ccccc23)CC1,inactive
8,CCCN1CNc2c(c(=O)[nH]c(=S)n2CCc2c(C)cccc2C)C1,3.16 µM (active)
9,CCCN1CNc2c(c(=O)[nH]c(=S)n2CCC(C)C)C1,inactive
10,O=C1Cc2cc(S(=O)(=O)N3CCN(c4ccc(CO)cc4)CC3)ccc2N1,13 µM [inhibitor] (active)
11,CCCN1CNc2c(c(=O)[nH]c(=S)n2CCc2ccc(Cl)c(Cl)c2)C1,2.24 µM (active)
12,CCCN1CNc2c(c(=O)[nH]c(=S)n2CCc2cc(OC)cc(OC)c2)C1,0.708 µM (active)
13,O=c1[nH]cc(CCc2ccccc2)c2ncncc12,inactive
14,Nc1nc(N)c2nc(-c3ccccc3)c(N)nc2n1,inactive
15,CC(=O)c1ccc(N2CCN(S(=O)(=O)c3ccc4c(c3)n(C)c(=O)n4C)CC2)cc1,inactive
16,CCCN1CNc2c(c(=O)[nH]c(=S)n2CCc2ccc(OC)cc2)C1,6.31 µM (active)
17,CCCN1CNc2c(c(=O)[nH]c(=S)n2CCCc2ccccc2)C1,31.6 µM (active)
18,CCCN1CNc2c(c(=O)[nH]c(=S)n2CCc2c(OC)cccc2OC)C1,14.1 µM (active)
19,CC(=O)Nc1ccc(S(=O)(=O)N2CCN(c3ccc(C(C)=O)cc3)CC2)cc1,inactive
20,CCCN1CNc2c(c(=O)[nH]c(=S)n2Cc2ccc(OC)c(OC)c2)C1,2.82 µM (active)
21,CCCN1CNc2c(c(=O)[nH]c(=S)n2CCC)C1,inactive
22,Cc1nc(N=Nc2cc(S(=O)(=O)O)c3cc([N+](=O)[O-])cc(S(=O)(=O)O)c3c2)c(COP(=O)(O)O)c(C=O)c1O,inactive
23,Cc1ccc(N2CCN(S(=O)(=O)c3ccc4c(c3)CC(=O)N4)CC2)cc1,inactive
24,O=C1Cc2cc(S(=O)(=O)N3CCN(c4ccc(O)cc4)CC3)ccc2N1,2.37 µM [inhibitor] (active)
25,CC(=O)c1ccc(N2CCN(S(=O)(=O)c3ccc4[nH]c(=O)[nH]c4c3)CC2)cc1,inactive
26,CCCN1CNc2c(c(=O)[nH]c(=S)n2CCc2cccc(Cl)c2)C1,11.2 µM (active)
